Source: PubChem BioAssay AID2284347 (EPA ToxCast)
Records with an inconclusive call do not appear. Activity calls are given as the source filed them. The calls were made as follows: active = hit-call score of the fitted dose curve at least 0.9, where 1 is the maximum; inconclusive = response in the unintended direction; inactive = score below 0.9.

Tested on: rainbow trout Peroxisome Proliferator-activated Receptor alpha (PPARa), gene 110490141
Experiment: ATG_rtPPARa_EcoTox2: Attagene TRANS-FACTORIAL EcoTox-2 HepG2 Assay for rainbow trout Peroxisome Proliferator-activated Receptor alpha (PPARa)
Description: ATG_EcoTox2 is a cell-based, multiplexed assay created by modifying the existing Attagene TRANS-FACTORIAL system to include a panel of nuclear receptors from some or all the following species: human (Homo sapiens), african clawed frog (Xenopus laevis), rainbow trout (Oncorhynchus mykiss), japanese medaka (Oryzias latipes), and zebrafish (Danio rerio). The ECOTOX2-FACTORIAL format uses HepG2, a human liver cell line, with measurements taken at 24 hours after chemical dosing in a 24-well plate. ATG_rtPPARa_EcoTox2 is one of 29 assay components calculated in the ATG_EcoTox2 assay. It is designed to make measurements of mRNA induction, a form of inducible reporter, as detected with fluorescence intensity signals by Reverse transcription polymerase chain reaction (RT-PCR) and Capillary electrophoresis technology.The assay endpoint ATG_frPPARa_EcoTox2 was analyzed in the positive analysis fitting direction relative to DMSO as the negative control and baseline of activity. Using a type of inducible reporter, measures of mRNA for gain-of-signal activity can be used to understand the reporter gene at the transcription factor-level as they relate to the gene PPARa. Furthermore, this assay endpoint can be referred to as a primary readout, because this assay has produced multiple assay endpoints where this one serves a reporter gene function. […]

O=S(=O)(O)C(F)(F)C(F)(F)C(F)(F)C(F)(F)C(F)(F)C(F)(F)F
AC50: 30.6 µM (active)

O=C(O)C(F)(F)C(F)(F)C(F)(F)C(F)(F)C(F)(F)C(F)(F)C(F)(F)F
AC50: 54.2 µM (active)
